Cycloheximide cs – Cycloheximide Counterscreen for Small Molecule Inhibitors of Shiga Toxin; cell reporter, cycloheximide protein synthesis inhibition counterscreen; max response, %; 12% of 300,000 active; in the data active means max response mostly above about 13%, no sharp cut-off; inactive means mostly below about 14%; further: read at 38.3 µM for the half of the compounds with a filed dose; 0% is about no effect
Lassa entry inh – qHTS for Inhibitors of binding or entry into cells for Lassa Virus. 1.2% of 300,000 active. Potency, µM (doses to about 37.9 µM), without a hit: at the top dose activity change, negative = inhibition, actives largely listed as inhibitors. Lassa virus pseudotype entry inhibition, cell reporter. AID 540256, 2011; calls by dose curve; tested in HEK293 cells; further: potency means the concentration at half of the fitted maximal effect; on the % scale 0 is the no-effect control and ±100 the full control effect; nearly all actives have a fitted effect of over 50% in size
FMDV antiviral – High Throughput Screening for Foot and Mouth Disease Virus Antivirals | FMDV antiviral cell-based qHTS | Potency, µM (highest dose often 57.9 µM), for the others: top-dose activity change, negative = inhibition, most hits filed as inhibitors | 1.2% of 410,000 active | AID 1159524, 2015; calls by dose curve; tested in HEK293T cells; further: read-out not given here; potency means the concentration at half of the fitted maximal effect; on the % scale 0 is the no-effect control and ±100 the full control effect; nearly all actives have a fitted effect of over 45% in size
MARV entry inh – qHTS for inhibitors of binding or entry into cells for Marburg Virus; 1.8% of 300,000 active; Marburg virus pseudotyped entry inhibition, cell reporter; Potency, µM (highest dose often 37.8 µM), without a hit: at the top dose activity change, negative = inhibition, usual class: inhibitors; calls by dose curve; tested in HEK293 cells; further: potency means the concentration at half of the fitted maximal effect; on the % scale 0 is the no-effect control and ±100 the full control effect
Shiga inhibitor – A qHTS for Small Molecule Inhibitors of Shiga Toxin; AID 2315, 2010; Vero cells, Shiga toxin protein synthesis inhibition reporter; inhibition, % at 38.7 µM; 9.2% of 290,000 active; in the data active means inhibition mostly above about 28%, no sharp cut-off; inactive means mostly below about 43%; further: 0% is about no effect
HCV inhibitor – qHTS Assay for Inhibitors of Hepatitis C Virus (HCV); Huh7.5.1 HCVcc-Cre infection, luciferase reporter, 44 h; Potency, µM (titrated, usually from 41.8 µM), inactives show at the top dose activity change, negative = inhibition, actives largely listed as inhibitors; 3.4% of 340,000 active; AID 651820, 2012; active means well fitted inhibition curve with a large enough effect; inconclusive means small, poorly fitted or top-dose-only effect, or another doubt; inactive means no such curve, though single readings can be large or run the other way; further: potency means the concentration at half of the fitted maximal effect; on the % scale 0 is the no-effect control and ±100 the full control effect
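Compounds are dispensed onto cells plated 4 h earlier at 1,000 per well, with HCVcc-Cre virus (about 0.5 moi) added next. Following 44 h of culture, luminescent signal is measured for 15 sec after 15 min with substrate at room temperature.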
* hit, by the source's call; [ ] = dose if it differs, or a comment. A selection: hits, their analogues and other compounds. The true share with any hit is near 13%.

What do the screens show for `O=C(COc1ccc(Br)cc1Cl)NC1CCN(Cc2ccccc2)CC1`?
Cycloheximide cs: -3; Lassa entry inh: inconclusive; FMDV antiviral: -22%; MARV entry inh: -19%[46.1 µM]; Shiga inhibitor: -5; HCV inhibitor: 11µM*

Results for Cc1nc2ccccc2c(=O)n1/N=C/c1ccc(O)c(O)c1O ?
Cycloheximide cs: -3; FMDV antiviral: -10%; Shiga inhibitor: -7; HCV inhibitor: -11%

How did CC(C)Cn1c(-c2cccs2)nc2ccccc21 do in these assays?
Cycloheximide cs: 11; Lassa entry inh: -24%; FMDV antiviral: 0%; MARV entry inh: -17%; Shiga inhibitor: -13; HCV inhibitor: -26%

What do the screens show for `OC(CN1c2ccccc2Sc2ccccc21)Cn1nnc2ccccc21` (stereo not drawn)?
Cycloheximide cs: 16*; Lassa entry inh: -2%; FMDV antiviral: inconclusive; MARV entry inh: inconclusive; Shiga inhibitor: 18; HCV inhibitor: inconclusive

How did COc1ccc(NC(=O)NC[C@@H]2CC[C@@H](Cc3ccc(-c4ccccc4)cc3)O2)cc1 do in these assays?
FMDV antiviral: -20%; HCV inhibitor: 4.5µM*

Results for CCCCN(CCCC)Cc1ccc(C(=O)NNC(=O)Nc2ccc(F)cc2)o1 ?
Cycloheximide cs: 7; Lassa entry inh: 26%[46.1 µM]; FMDV antiviral: 2%; MARV entry inh: inconclusive; Shiga inhibitor: -13; HCV inhibitor: -11%

What do the screens show for `Cc1ccc(C(=O)CSc2ccc(-c3ccncc3)nn2)cc1`?
Cycloheximide cs: 6; Lassa entry inh: 12%; FMDV antiviral: -30%; MARV entry inh: 7%[46.1 µM]; Shiga inhibitor: 25; HCV inhibitor: -12%

How did COC(=O)N/N=C/c1cccc(OCCSc2ccc(Cl)cc2)c1 do in these assays?
Cycloheximide cs: 34*; Lassa entry inh: inconclusive; FMDV antiviral: 1%; MARV entry inh: inconclusive; Shiga inhibitor: 60*; HCV inhibitor: inconclusive

How did Cn1cc(C(=O)Nc2ccc(Cl)cc2)c(C(F)(F)F)n1 do in these assays?
Cycloheximide cs: -3; FMDV antiviral: 10%; Shiga inhibitor: 4; HCV inhibitor: -8%

How did CCCCc1nc2cc(C(=O)N3CCCC3)ccc2o1 do in these assays?
Cycloheximide cs: 31*; FMDV antiviral: 58%; Shiga inhibitor: 68*; HCV inhibitor: 19%

How did COc1ccc(-c2noc(-c3ccc(Br)o3)n2)cc1 do in these assays?
Cycloheximide cs: 30*; Lassa entry inh: inconclusive; FMDV antiviral: 24%; MARV entry inh: 0%; Shiga inhibitor: 69*; HCV inhibitor: -20%

Results for COc1cc(C=NNC(=O)C(=O)Nc2cccc(Cl)c2)cc(OC)c1O ?
FMDV antiviral: 41%

How did Cc1ccc2nc(NC(=O)CN3CCOCC3)sc2c1 do in these assays?
Cycloheximide cs: 33*; Lassa entry inh: 19%; MARV entry inh: -10%; Shiga inhibitor: 64*; HCV inhibitor: inconclusive

What do the screens show for `Cc1c(Cl)cccc1NC(=S)NNS(=O)(=O)c1ccc([N+](=O)[O-])cc1`?
Cycloheximide cs: 4; Lassa entry inh: -1%; FMDV antiviral: 8%; MARV entry inh: 9%; Shiga inhibitor: -11; HCV inhibitor: 19%

Results for Cc1cccc(C(=O)N(Cc2nc(-c3ccc(Cl)cc3)no2)C(C)C)c1 ?
Lassa entry inh: -9%[46.1 µM]; FMDV antiviral: 0%

What do the screens show for `NC(N)=S`?
FMDV antiviral: -11%; HCV inhibitor: -7%

How did COc1ccc(/C(C)=N/N2C(=O)c3ccccc3NC2c2ccc(O)c(OC)c2)cc1 (stereo not drawn) do in these assays?
Cycloheximide cs: 14*; FMDV antiviral: -28%; Shiga inhibitor: 33*; HCV inhibitor: 6%

How did CCN(C(=O)CN1C(=O)S/C(=C\c2ccc(F)cc2)C1=O)C1CCS(=O)(=O)C1 (stereo not drawn) do in these assays?
Cycloheximide cs: 11; FMDV antiviral: 26%; Shiga inhibitor: 27; HCV inhibitor: 10%
